These results are taken from PubChem BioAssay (NCI).

SMILES strings stand for the structures. Compounds without any hit were thinned out: in the full panel of roughly 83,000, 20% have a hit.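 48-hour exposure, single concentration, 96-well plates; percent growth endpoint where 0 means no net growth. Active: below 10.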 Values without a mark were called inactive. Activity calls are given as the source filed them.

Test in all cases: NCI-60 one-dose screen, 48 h (100 = growth as untreated, 0 = no growth, -100 = all killed)
What all share (conditions): 10 µM unless noted

For experiment [1], the system named is SR leukemia.
In experiment [2] the test system is RPMI-8226 leukemia.
Experiment [3] deals with OVCAR-8 ovarian.
The subject of experiment [4] is OVCAR-5 ovarian.
In experiment [5] the test system is OVCAR-4 ovarian.
Experiment [6] relates to SK-OV-3 ovarian.
Experiment [7] deals with IGROV1 ovarian.
Experiment [8] relates to OVCAR-3 ovarian.
The subject of experiment [9] is HS 578T breast.
The test system of experiment [10] is NCI/ADR-RES ovarian.

Take `N#Cc1c(Nc2ccccc2)nn2cc(-c3nc4ccccc4s3)c(N)nc12`: the growth in [1] was 74.3%; in experiment [2] it was 91.9%; in experiment [3], 70.7%; in [4] it was 88.5%; in [5], -13.7% (active); in [6], 90.2%. The growth in experiment [7] was 65.5%; in [8] it was 97%; in [9] it was 64.3%; in experiment [10] it was 50.6%.

Turning to `CC(=O)CCSc1ccc(OC(C)=O)cc1`, the growth in experiment [1] is 90.1%; in experiment [2], 92.8%; in experiment [3], 96.6%; in [4], 111%; in experiment [5], 107%; in [6] it was 101%. The growth in experiment [7] is 114%; in experiment [8] it was 104%; in [9], 106%; in experiment [10], 106%.

For `COc1cc(Nc2cc(O)c3c(=O)cc(-c4ccccc4)oc3c2)cc(OC)c1`, the growth in experiment [1] was 17.3%; in [2], 17.1%; in [3], 26.1%; in experiment [4], 45.5%; in [5] it was 59.3%; in experiment [6], 35.9%. In addition, the growth is 42.1% in [7], 0.368% (active) in experiment [8], 12.4% in [9] and 22.2% in experiment [10].

As to `Cc1ccc(C2C3CC4CCCCC4N3[C@@]3(C(=O)Nc4cc(Cl)ccc43)C2C(=O)c2nc3ccccc3[nH]2)cc1` (stereo not given in full), the growth is 21.2% in experiment [1]; 9.27% (active) in [2]; 56.7% in [3]; 49% in experiment [4]; 30.6% in experiment [5]; 77.6% in experiment [6]. In addition, the growth in experiment [7] is 26.4%; in experiment [8], 33.4%; in experiment [9], 61%; in experiment [10], 41.7%.

With `CCCCCCCC(=O)Nc1nc2[nH]c(CN3CCN(Cc4cccc(I)c4)CC3)c(CN3CCN(Cc4cccc(I)c4)CC3)c2c(=O)[nH]1`, the growth in experiment [1] is -43.4% (active); in experiment [2] it was -22.5% (active); in experiment [3], -49.6% (active); in experiment [4], -66.1% (active); in experiment [5], -89.8% (active); in experiment [6] it was -69.8% (active). Further, the growth in experiment [7] is -74% (active); in [8] it was -95.8% (active); in experiment [9] it was -40.9% (active); in [10] it was -51.1% (active).

`Fc1ccc(C2CC(c3cccc(Nc4ccncc4)c3)=NN2c2ccc(Cl)cc2)cc1` (stereo not given): the growth in experiment [1] was 4.4% (active); in [2], 28%; in experiment [3], 22.6%; in experiment [4] it was 88.8%; in [5], 60.7%; in experiment [6], 80.9%. Further, the growth in experiment [7] was 44.3%; in [8], 67.8%; in [9] it was 79.9%; in experiment [10] it was 66.8%.

Consider `O=C(CCN1CCCC1)Nc1ccc2c(Nc3ccccc3)c3ccccc3nc2c1`, for which the growth was -14.9% (active) in experiment [1]; -27.3% (active) in experiment [2]; 7.5% (active) in [3]; 20% in experiment [4]; -4.97% (active) in experiment [5]; 23.8% in experiment [6]. Besides, the growth in experiment [7] is 13.5%; in experiment [8], -25% (active); in experiment [9], 32.2%; in [10] it was 47.1%.

As for `NC(=O)c1cccc(-c2cc(C(N)=O)ccc2Cl)c1`, the growth is 2.33% (active) in experiment [1]; 14.3% in experiment [2]; 28.9% in experiment [3]; 51.3% in experiment [4]; 58.6% in experiment [5]; 88.9% in [6]. The growth is 49.3% in [7], -0.229% (active) in experiment [8], 5.29% (active) in experiment [9] and 19% in experiment [10].

Take `O=C(/C=C\c1ccc(OCCCCCC[P+](c2ccccc2)(c2ccccc2)c2ccccc2)cc1)c1ccc2c(c1)OCCO2`: the growth is -18.9% (active) in [1]; -41.7% (active) in [2]; 1.04% (active) in experiment [3]; 13.9% in experiment [4]; -3.06% (active) in experiment [5]; -23.8% (active) in experiment [6]. The growth in experiment [7] was 5.29% (active); in [8] it was -27% (active); in [9] it was 7.53% (active); in [10] it was 78.1%.

Regarding `CCOC(=O)N1CCN(CCCCl)CC1`, the growth is 97.1% in experiment [1]; 114% in experiment [2]; 98.8% in [3]; 93.3% in [4]; 109% in [5]; 126% in experiment [6]. Moreover, the growth in [7] is 97.1%; in [8], 119%; in experiment [9] it was 108%; in [10], 102%.

Consider `Cc1[nH]c(C(=O)Nc2ccccc2OCc2cccc(C(=O)NCCN)c2)c(Cl)c1Cl`, for which the growth in experiment [1] is -15.8% (active); in experiment [2], 30.1%; in [3] it was 37.9%; in [4] it was 104%; in experiment [5] it was 98.1%; in experiment [6], 108%. The growth in experiment [7] was 71.1%; in [8], 76.4%; in experiment [9], 92.6%; in experiment [10], 94.3%.

On to `CCCCCCCCN1C(=O)/C(=c2\sc3n(c2=O)C2C(NN=3)N(CC)C(=O)N2CC)c2ccccc21` (stereo not given), for which the growth in experiment [1] is 77.5%; in experiment [2] it was 105%; in experiment [3], 85.7%; in experiment [4] it was 81.6%; in experiment [5], 94.2%; in [6], 90.6%. The growth was 86.5% in [7], 98.6% in experiment [8], 40.4% in experiment [9] and 82.2% in experiment [10].

For the molecule `O=S(=O)(NCCNc1nccc(-c2c(-c3ccc(F)c(O)c3)nc3occn23)n1)c1ccccc1`, the growth in experiment [1] was 20.2%; in [2], 33.7%; in [3], 53.7%; in experiment [4], 101%; in [5] it was 85.8%; in experiment [6] it was 68.6%. Further, the growth in experiment [7] is 43.9%; in experiment [8], 77.1%; in experiment [9] it was 54.4%; in experiment [10], 109%.

For `Cc1ccc(C(=O)Nc2ccccc2C(=O)N/N=C(\c2ccccc2)c2ccccn2)cc1`, the growth was 16.8% in experiment [1]; 16% in experiment [2]; 19.5% in experiment [3]; 43.3% in experiment [4]; 9.94% (active) in experiment [5]; 8.33% (active) in experiment [6]. The growth in experiment [7] was 24%; in experiment [8], 22.5%; in experiment [9] it was 68.3%; in experiment [10] it was 13.3%.
